PLC-gamma1 inh: PLC-gamma1 enzyme inhibitors, primary screen, biochemical, fluorescence, purified enzyme | AID 720700, 2013 | 370,000 tested, 0.84% active | 1-phosphatidylinositol 4,5-bisphosphate phosphodiesterase gamma-1 (Homo sapiens), P19174 | inhibition, % at 12.2 µM | fluorogenic substrate
GC-A act: GC-A stimulated cGMP production enhancers – HEK293 GC-A cells, cGMP TR-FRET, EC30 ANP, primary screen | activation, % at 10 µM | 0% at EC30 ANP, 100% saturating ANP | 370,000 tested, 0.14% active; in the data active means activation above about 40%
Target sequence (P16066 whole entry, looked up): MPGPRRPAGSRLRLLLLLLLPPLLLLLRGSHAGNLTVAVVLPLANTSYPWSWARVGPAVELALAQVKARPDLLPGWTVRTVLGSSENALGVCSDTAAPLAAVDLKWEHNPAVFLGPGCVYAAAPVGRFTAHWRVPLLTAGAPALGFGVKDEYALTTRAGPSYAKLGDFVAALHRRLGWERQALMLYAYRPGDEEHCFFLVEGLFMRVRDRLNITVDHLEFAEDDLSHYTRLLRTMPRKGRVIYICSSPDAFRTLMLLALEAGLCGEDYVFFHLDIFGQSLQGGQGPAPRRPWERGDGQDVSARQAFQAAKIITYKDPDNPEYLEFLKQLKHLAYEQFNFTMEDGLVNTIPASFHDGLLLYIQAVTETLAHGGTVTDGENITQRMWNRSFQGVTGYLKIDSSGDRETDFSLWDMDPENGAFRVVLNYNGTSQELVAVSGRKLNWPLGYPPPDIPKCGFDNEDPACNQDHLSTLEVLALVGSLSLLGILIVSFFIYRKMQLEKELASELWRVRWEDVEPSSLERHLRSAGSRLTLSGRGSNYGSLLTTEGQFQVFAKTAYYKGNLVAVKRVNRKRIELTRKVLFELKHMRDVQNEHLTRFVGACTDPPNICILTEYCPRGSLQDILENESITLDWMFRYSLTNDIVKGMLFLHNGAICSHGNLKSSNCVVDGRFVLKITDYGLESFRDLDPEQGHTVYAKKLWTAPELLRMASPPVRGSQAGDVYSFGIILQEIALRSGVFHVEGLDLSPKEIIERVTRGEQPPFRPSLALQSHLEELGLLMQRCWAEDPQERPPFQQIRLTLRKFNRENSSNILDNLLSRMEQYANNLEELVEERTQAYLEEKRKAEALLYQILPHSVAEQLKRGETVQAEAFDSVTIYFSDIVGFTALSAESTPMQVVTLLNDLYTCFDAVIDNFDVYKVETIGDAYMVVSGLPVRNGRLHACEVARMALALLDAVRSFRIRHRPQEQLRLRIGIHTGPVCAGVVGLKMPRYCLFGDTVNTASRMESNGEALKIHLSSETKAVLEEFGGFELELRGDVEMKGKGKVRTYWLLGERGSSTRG
NPR2 activator: human GC-B receptor activators, primary screen, HEK293 GC-B cells, cGMP TR-FRET, EC30 CNP; Atrial natriuretic peptide receptor 2 (Homo sapiens), P20594; 0% at EC30 CNP, 100% saturating CNP; activation, % at 10 µM; 370,000 tested, 0.11% active; AID 1920062, 2024;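 active means activation at 10 µM reaching about 35% in either raw or pattern-adjusted values, limit read from the data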
PLCb3 inh: human PLC-beta3 inhibitors, primary screen, biochemical, fluorescence | Purified PLC-beta3, fluorogenic substrate | 1-phosphatidylinositol 4,5-bisphosphate phosphodiesterase beta-3 (Homo sapiens), Q01970 | 370,000 tested, 0.18% active | inhibition, % at 12.2 µM | AID 720704, 2013; in the data active means inhibition above about 11%;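 further: 0% = median of compound wells on plate and 100% = full blocker control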
PLCg1 ctr: PLC-gamma1 enzyme inhibitors, counter-screen for PLC-beta3 inhibitor project, biochemical, fluorescence; purified PLC-gamma1, fluorogenic substrate; inhibition, % at 12.3 µM; shares compounds with PLC-gamma1 inh; 3,300 tested, 3.1% active
PLCbeta3 conf: PLC-beta3 inhibitor confirmation, biochemical, fluorescence, purified enzyme | inhibition, % at 12.3 µM | shares compounds with PLC-gamma1 inh | 3,300 tested, 1% active | fluorogenic substrate fluorescence; in the data active means inhibition above about 11%
Starred values were filed as active, the others as inactive. Rows were chosen to be rich in hits. Some 1.2% of all compounds tested hit in one or more screens of this group. Unless noted, no stated cut-off is given here; in the data, active means inhibition above about 9.5%; inactive means the rest.

What do the screens show for `COc1ccc(-c2nnc(SCC(=O)NCc3cccs3)n2CC(C)C)cc1`?
PLC-gamma1 inh: 10*; GC-A act: -6; NPR2 activator: -8; PLCb3 inh: 9; PLCg1 ctr: -3; PLCbeta3 conf: 1

How did O=C(Cc1ccc(-n2cccc2)cc1)N1CCc2ccccc21 do in these assays?
PLC-gamma1 inh: 9.9*; GC-A act: 0; NPR2 activator: -3; PLCb3 inh: 5; PLCg1 ctr: -1; PLCbeta3 conf: 0

Results for CCN1CCN(C(=O)CN(CCc2ccccc2)S(C)(=O)=O)CC1 ?
PLC-gamma1 inh: 9.9*; GC-A act: 4; NPR2 activator: 0; PLCb3 inh: 3; PLCg1 ctr: -6; PLCbeta3 conf: 0

How did C#CCOCCOCCOCCNc1nc(N2CCN(C(=O)[C@H](CCCCN)n3cc([C@@H](N)C(C)CC)nn3)CC2)nc(N2CCN(C(=O)[C@H](CCCCN)n3cc([C@@H](N)C(C)CC)nn3)CC2)n1 (stereo partly drawn) do in these assays?
PLC-gamma1 inh: 10*; GC-A act: 5; NPR2 activator: 3; PLCb3 inh: 7; PLCg1 ctr: 0; PLCbeta3 conf: 6

What do the screens show for `CC1=C(C(=O)OCc2ccc([N+](=O)[O-])cc2)N2C(=O)C(NC(=O)Cc3ccccc3)C2SC1` (stereo not drawn)?
PLC-gamma1 inh: 24*; GC-A act: 1; NPR2 activator: -2; PLCb3 inh: 2; PLCg1 ctr: 24*; PLCbeta3 conf: 1

What do the screens show for `Cc1[nH]c2ccccc2c1C(=O)C(=O)N1CCN(c2ccccc2Cl)CC1`?
PLC-gamma1 inh: -3; GC-A act: 4; NPR2 activator: -1; PLCb3 inh: -12

What do the screens show for `CC(C)CC(NC(=O)c1ccccc1)C(=O)OCC(=O)Nc1ccc(S(N)(=O)=O)cc1` (stereo not drawn)?
PLC-gamma1 inh: 0; GC-A act: -1; NPR2 activator: -4; PLCb3 inh: 7

What do the screens show for `CCCCOc1ccc(Br)cc1CSC(=N)N`?
PLC-gamma1 inh: 10*; GC-A act: -36; NPR2 activator: -23; PLCb3 inh: -2; PLCg1 ctr: -2; PLCbeta3 conf: 0

Results for COc1cccc(Cn2c(NCc3cccnc3)nc3c2c(=O)n(C)c(=O)n3C)c1 ?
PLC-gamma1 inh: 3; GC-A act: -1; NPR2 activator: 1; PLCb3 inh: 3

What do the screens show for `COc1ccc(CNS(=O)(=O)c2ccc(S(=O)(=O)N3CCCCC3)cc2)cc1`?
PLC-gamma1 inh: 11*; GC-A act: 2; NPR2 activator: 4; PLCb3 inh: 5; PLCg1 ctr: -4; PLCbeta3 conf: -1

What do the screens show for `COc1cc(C(=O)O/N=C(\N)Cc2ccc([N+](=O)[O-])cc2)cc(OC)c1OC`?
PLC-gamma1 inh: -3; GC-A act: 4; NPR2 activator: 6; PLCb3 inh: -6

What do the screens show for `COc1cccc(-n2c(C)nnc2SCC#N)c1`?
PLC-gamma1 inh: 12*; GC-A act: 3; NPR2 activator: 0; PLCb3 inh: 13*; PLCg1 ctr: -4; PLCbeta3 conf: -1

Results for CCOC(=O)CN1CC23C=CC(O2)C(C(=O)N2CCN(c4ccc(F)cc4)CC2)C3C1=O (stereo not drawn) ?
PLC-gamma1 inh: -1; GC-A act: 0; NPR2 activator: 4; PLCb3 inh: 1

How did Cc1cc2cc(CNC(=O)c3ccc(S(=O)(=O)N4CCCCC4)cc3)ccc2[nH]1 do in these assays?
PLC-gamma1 inh: -11; GC-A act: -2; NPR2 activator: -2; PLCb3 inh: -16

Results for CCN(CC)S(=O)(=O)c1ccc(N2CCOCC2)c(NC(=O)c2cc3ccccc3oc2=O)c1 ?
PLC-gamma1 inh: 6; GC-A act: 4; NPR2 activator: 0; PLCb3 inh: 3

Results for CC(=O)c1ccc(OCC(O)COc2ccc(C(C)=O)cc2)cc1 ?
PLC-gamma1 inh: 11*; GC-A act: 2; NPR2 activator: 4; PLCb3 inh: 9; PLCg1 ctr: 1; PLCbeta3 conf: 4

Screens from PubChem.
